From PubChem BioAssay (EPA / NIEHS)
Where “and” joins values, the source holds several entries; their conditions need not be identical. Equal entries are not always repeated. Records with an inconclusive call do not appear. Calls of active or inactive are those of the source. How the source made its calls: active means hit-call score of the fitted dose curve at least 0.9, where 1 is the maximum; inconclusive means response in the unintended direction; inactive means score below 0.9.

Molecular target: Cellular tumor antigen p53 (Homo sapiens) (UniProt P04637)
Assay: TOX21_p53_BLA_p2_ratio: Tox21 HCT-116 p53 Agonism Beta-lactamase Assay, Ratio, Phase 2 (AID 2283592)
Method in brief: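 HCT-116 cells with p53-responsive beta-lactamase reporter, 4000 cells/well, preincubated 5 h, then compound in DMSO (217-fold dilution) for 16 h at 37C. CCF4-AM substrate 2 h at room temperature; 460/530 nm emission ratio fitted upward versus DMSO.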

Cellular tumor antigen p53 (Homo sapiens), sequence (P04637 whole entry, looked up): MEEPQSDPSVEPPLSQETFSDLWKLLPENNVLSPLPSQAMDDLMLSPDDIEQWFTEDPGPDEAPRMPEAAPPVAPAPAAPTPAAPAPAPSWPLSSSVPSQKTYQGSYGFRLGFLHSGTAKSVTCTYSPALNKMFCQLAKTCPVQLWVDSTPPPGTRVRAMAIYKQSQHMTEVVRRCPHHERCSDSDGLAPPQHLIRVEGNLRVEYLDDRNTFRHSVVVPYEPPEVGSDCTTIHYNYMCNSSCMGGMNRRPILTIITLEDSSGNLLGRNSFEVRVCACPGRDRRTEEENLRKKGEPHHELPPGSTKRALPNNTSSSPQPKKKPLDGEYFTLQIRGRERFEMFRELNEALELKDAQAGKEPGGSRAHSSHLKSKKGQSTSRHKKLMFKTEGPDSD

| Structure (SMILES) | outcome | AC50 |
| --- | --- | --- |
| CCCCCCC=O | inactive |  |
| C=Cc1ccc(OC(C)=O)cc1 | inactive |  |
| CC(C)c1cccc(C(C)C)c1N | inactive |  |
| CCCCCCCC(=O)OCC(COC(=O)CCCCCCC)OC(=O)CCCCCCC | inactive |  |
| C=C(C)OC(C)=O | inactive |  |
| CCCCC1C(=O)N(c2ccccc2)N(c2ccccc2)C1=O | inactive |  |
| O=C(Oc1ccccc1)c1ccccc1C(=O)Oc1ccccc1 | inactive |  |
| CC(C)(C)NC(=O)[C@H]1CC[C@H]2[C@@H]3CC[C@H]4NC(=O)C=C[C@]4(C)[C@H]3CC[C@]12C | inactive |  |
| C=CC(=O)OCCCCCCOC(=O)C=C |  | 69.1 µM (active) and 66.7 µM (active) |

Test system: not listed separately
Assay: TOX21_p53_BLA_p3_viability: Viability Assessment in the Tox21 HCT-116 p53 Agonism Beta-lactamase Assay, Phase 3 (AID 2283593);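 further: cells exposed to compound for 16 h before reading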
Method in brief: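 HCT-116 cells (4000/well) rested 5 h at 37C, then got DMSO compounds by pin tool (217-fold dilution) for 16 h at 37C, 5% CO2. After the bla read, CellTiter-Glo was added and luminescence read at 30 min, room temperature.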

| Structure (SMILES) | outcome | AC50 |
| --- | --- | --- |
| Oc1ccc(/C=C/c2cc(O)cc(O)c2)cc1 | inactive |  |
| O=C(O)c1ccc2c(c1)C(=O)OC2=O | inactive |  |
| N=C1C=CC(=C(c2ccc(N)cc2)c2ccc(N)cc2)C=C1 | inactive |  |
| CC1(C)[C@@H]2CC[C@@]1(C)C(=O)C2 | inactive |  |
| Oc1ccc(-c2ccccc2)c(Cl)c1 | inactive |  |
| C=C(C)C(=O)OCCOC(=O)C(=C)C | inactive |  |
| Oc1c(Cl)cc(Cl)c(Cl)c1Cl | inactive |  |
| O=C(O)C1CCC(C(=O)O)CC1 (centres undefined) | inactive |  |
| CCCCNC(=S)NCCCC | inactive |  |
| O=C(Cl)c1ccc(C(=O)Cl)cc1 | inactive |  |
| C=C1C[C@H]2[C@@H]3C=C(C)C4=CC(=O)CC[C@]4(C)[C@H]3CC[C@]2(C)[C@@]1(OC(C)=O)C(C)=O | inactive |  |
| CCCCCCO | inactive |  |
| O=C(O[C@@H]1Cc2c(O)cc(O)cc2O[C@@H]1c1cc(O)c(O)c(O)c1)c1cc(O)c(O)c(O)c1 | inactive |  |
| CC(=O)CC(=O)Nc1ccccc1C | inactive |  |
| C=CC(=O)OCCCCCCCC(C)C | inactive |  |
| CC(=O)c1ccccc1O | inactive |  |
| CCCCC(=O)O | inactive |  |
| O=C(O)/C=C/c1ccccc1 | inactive |  |

| Structure (SMILES) | outcome | AC50 |
| --- | --- | --- |
| CCCCCC[C@@H](O)C/C=C\CCCCCCCC(=O)OCC(O)CO (some centres undefined) | inactive |  |
| Clc1cc(Cl)c(Cl)c(Cl)c1Cl | inactive |  |
| CCCCCCCCCCCC(=O)OCC | inactive |  |
| Fc1ccc(Br)cc1 | inactive |  |
| CCCCCCOc1ccc(N)cc1 | inactive |  |
| O=C1CCCCCCCCCCCN1 | inactive |  |
| C1CNCCN1 | inactive |  |
| CCCCCCCCCCCCc1ccc(O)cc1 |  | 39.9 µM (active) |
| CCCCCCC=O | inactive |  |
| C=Cc1ccc(OC(C)=O)cc1 | inactive |  |
| CC(C)c1cccc(C(C)C)c1N | inactive |  |
| CCCCCCCC(=O)OCC(COC(=O)CCCCCCC)OC(=O)CCCCCCC | inactive |  |
| C=C(C)OC(C)=O | inactive |  |
| CCCCC1C(=O)N(c2ccccc2)N(c2ccccc2)C1=O | inactive |  |
| O=C(Oc1ccccc1)c1ccccc1C(=O)Oc1ccccc1 | inactive |  |
| CC(C)(C)NC(=O)[C@H]1CC[C@H]2[C@@H]3CC[C@H]4NC(=O)C=C[C@]4(C)[C@H]3CC[C@]12C | inactive |  |
| C=CC(=O)OCCCCCCOC(=O)C=C | inactive |  |
